Out of some 5,500 compounds screened, about 2,000 (36%) were called active. Roughly 18% stayed inconclusive and do not appear here. Rule as the data show it: active = normalized growth mostly below about 0.91 (no sharp cut-off); inconclusive = no clear call, values can overlap the other calls; inactive = mostly above about 0.92. Some of the results follow.
Experiment: chemical genetic growth profiling, strain panel (AID 1159580);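 also: tested at 20 µM; growth read once vehicle control cultures reached saturation at 30 °C; 1 = growth at the plate median or of vehicle wells; lower values mean less growth of the strain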
Details: growth OD

Measured: normalized growth

Cn1c([N+](=O)[O-])cnc1COC(N)=O
inactive: S. cerevisiae deletion strains, locus YJR075W, strain HOC1, active compounds read low 1.02 | S. cerevisiae deletion strains, locus YKL009W, strain mrt4, active compounds read low 1.01 | S. cerevisiae deletion strains, locus YKL068W, active compounds read low 0.991 | S. cerevisiae deletion strains, locus YKL085W, strain MDH1 (second series), active compounds read low 0.994 | S. cerevisiae deletion strains, locus YKL085W, strain MDH1, active compounds read low 0.994 | S. cerevisiae deletion strains, locus YKL160W, strain elf1, active compounds read low 1.02 | S. cerevisiae deletion strains, locus YKL190W, strain CNB1, active compounds read low 1 | S. cerevisiae deletion strains, locus YKR001C, strain vps1, active compounds read low 0.976 | S. cerevisiae deletion strains, locus YKR026C, strain gcn3, active compounds read low 0.998 | S. cerevisiae deletion strains, locus YKR091W, strain srl3, active compounds read low 0.998 | S. cerevisiae deletion strains, locus YLL001W, strain dnm1, active compounds read low 1.03 | S. cerevisiae deletion strains, locus YLL026W, active compounds read low 1 | S. cerevisiae deletion strains, locus YLL041C, strain sdh2, active compounds read low 0.993 | S. cerevisiae deletion strains, locus YLR027C, strain aat2, active compounds read low 1.01 | S. cerevisiae deletion strains, locus YLR039C, strain RIC1, active compounds read low 1.02 | S. cerevisiae deletion strains, locus YLR058C, strain SHM2, active compounds read low 1.01 | S. cerevisiae deletion strains, locus YLR102C, strain apc9, active compounds read low 0.986 | S. cerevisiae deletion strains, locus YLR113W, strain HOG1, active compounds read low 1.03 | S. cerevisiae deletion strains, locus YLR221C, strain rsa3, active compounds read low 0.978 | S. cerevisiae deletion strains, locus YLR258W, strain gsy2, active compounds read low 1.02 | S. cerevisiae deletion strains, locus YLR262C, strain YPT6 (second series), active compounds read low 1 | S. cerevisiae deletion strains, locus YLR262C, strain YPT6, active compounds read low 1.05 | S. cerevisiae deletion strains, locus YLR268W, strain sec22, active compounds read low 0.991 | S. cerevisiae deletion strains, locus YLR320W, strain mms22, active compounds read low 0.983 | S. cerevisiae deletion strains, locus YLR330W, strain CHS5, active compounds read low 1.01 | S. cerevisiae deletion strains, locus YLR342W, strain FKS1 (second series), active compounds read low 0.982 | S. cerevisiae deletion strains, locus YLR342W, strain FKS1, active compounds read low 0.998 | S. cerevisiae deletion strains, locus YLR357W, strain rsc2, active compounds read low 0.989 | S. cerevisiae deletion strains, locus YLR370C, strain arc18, active compounds read low 1.02 | S. cerevisiae deletion strains, locus YLR371W, strain rom2, active compounds read low 0.988 | S. cerevisiae deletion strains, locus YLR384C, strain iki3, active compounds read low 1 | S. cerevisiae deletion strains, locus YLR418C, strain cdc73, active compounds read low 0.962 | S. cerevisiae deletion strains, locus YML016C, strain PPZ1, active compounds read low 1 | S. cerevisiae deletion strains, locus YML032C, strain rad52, active compounds read low 0.984 | S. cerevisiae deletion strains, locus YML120C, strain ndi1, active compounds read low 0.999 | S. cerevisiae deletion strains, locus YML124C, strain tub3, active compounds read low 0.99 | S. cerevisiae deletion strains, locus YMR058W, strain fet3, active compounds read low 1.01 | S. cerevisiae deletion strains, locus YMR078C, strain ctf18, active compounds read low 0.983 | S. cerevisiae deletion strains, locus YMR125W, strain sto1, active compounds read low 0.991 | S. cerevisiae deletion strains, locus YMR129W, active compounds read low 1.01 | S. cerevisiae deletion strains, locus YMR205C, strain PFK2, active compounds read low 0.982 | S. cerevisiae deletion strains, locus YMR223W, strain ubp8, active compounds read low 0.994 | S. cerevisiae deletion strains, locus YMR231W, strain pep5, active compounds read low 1.01 | S. cerevisiae deletion strains, locus YMR263W, strain SAP30, active compounds read low 1.01 | S. cerevisiae deletion strains, locus YMR307W, strain GAS1, active compounds read low 0.981 | S. cerevisiae deletion strains, locus YNL067W, strain RPL9B, active compounds read low 1.01 | S. cerevisiae deletion strains, locus YNL071W, strain lat1, active compounds read low 1 | S. cerevisiae deletion strains, locus YNL153C, strain GIM3, active compounds read low 1.01 | S. cerevisiae deletion strains, locus YNL183C, strain NPR1, active compounds read low 0.957 | S. cerevisiae deletion strains, locus YNL209W, strain ssb2, active compounds read low 1.01 | S. cerevisiae deletion strains, locus YNL233W, strain BNI4, active compounds read low 1.01 | S. cerevisiae deletion strains, locus YNL248C, strain rpa49, active compounds read low 0.995 | S. cerevisiae deletion strains, locus YNL250W, strain rad50, active compounds read low 0.986 | S. cerevisiae deletion strains, locus YNL271C, strain bni1, active compounds read low 0.978 | S. cerevisiae deletion strains, locus YNL298W, strain CLA4, active compounds read low 0.988 | S. cerevisiae deletion strains, locus YNL307C, strain MCK1, active compounds read low 0.984 | S. cerevisiae deletion strains, locus YNL322C, strain KRE1 (second series), active compounds read low 1.02 | S. cerevisiae deletion strains, locus YNR049C, strain mso1, active compounds read low 1.01 | S. cerevisiae deletion strains, locus YNR052C, strain pop2, active compounds read low 0.989 | S. cerevisiae deletion strains, locus YOL006C, strain TOP1, active compounds read low 1.05 | S. cerevisiae deletion strains, locus YOL012C, strain htz1 0.743 | S. cerevisiae deletion strains, locus YOL147C, strain pex11, active compounds read low 0.981 | S. cerevisiae deletion strains, locus YOR001W, strain rrp6, active compounds read low 0.963 | S. cerevisiae deletion strains, locus YOR061W, strain CKA2, active compounds read low 1.01 | S. cerevisiae deletion strains, locus YOR069W, strain VPS5, active compounds read low 1 | S. cerevisiae deletion strains, locus YOR070C, strain gyp1, active compounds read low 0.996 | S. cerevisiae deletion strains, locus YOR080W, strain dia2, active compounds read low 1.01 | S. cerevisiae deletion strains, locus YOR083W, strain WHI5, active compounds read low 1.03 | S. cerevisiae deletion strains, locus YOR106W, strain vam3, active compounds read low 1.03 | S. cerevisiae deletion strains, locus YOR136W, strain idh2, active compounds read low 0.978 | S. cerevisiae deletion strains, locus YOR144C, strain elg1, active compounds read low 0.972 | S. cerevisiae deletion strains, locus YOR184W, strain ser1, active compounds read low 1.01 | S. cerevisiae deletion strains, locus YOR231W, strain MKK1, active compounds read low 0.997 | S. cerevisiae deletion strains, locus YOR265W, strain rbl2, active compounds read low 1 | S. cerevisiae deletion strains, locus YOR270C, strain vph1, active compounds read low 1 | S. cerevisiae deletion strains, locus YOR290C, strain snf2, active compounds read low 1.03 | S. cerevisiae deletion strains, locus YOR316C, strain cot1, active compounds read low 0.993 | S. cerevisiae deletion strains, locus YPL051W, strain arl3, active compounds read low 1.03 | S. cerevisiae deletion strains, locus YPL078C, strain atp4, active compounds read low 1.03 | S. cerevisiae deletion strains, locus YPL106C, strain sse1, active compounds read low 1.02 | S. cerevisiae deletion strains, locus YPL240C, strain hsp82, active compounds read low 1.01 | S. cerevisiae deletion strains, locus YPL241C, strain CIN2, active compounds read low 1.01 | S. cerevisiae deletion strains, locus YPL256C, strain CLN2, active compounds read low 0.999 | S. cerevisiae deletion strains, locus YPR119W, strain clb2, active compounds read low 0.981 | S. cerevisiae deletion strains, locus YPR141C, strain kar3, active compounds read low 0.983 | S. cerevisiae deletion strains, locus YPR163C, strain tif3, active compounds read low 0.99 | S. cerevisiae deletion strains, locus YPR167C, strain met16, active compounds read low 0.992 | S. cerevisiae deletion strains, strain wtn01, active compounds read low 0.984 | S. cerevisiae strains, strain wild type, active compounds read low 1.01

Source: PubChem BioAssay AID1159580 (chemical genetic matrix, 2015)
